In PubChem BioAssay (EPA / NIEHS) one finds outcome and AC50 data, which are given here for three compounds.

Structures are written as SMILES. Activity calls are given as the source filed them. The calls were made as follows: active = hit-call score of the fitted dose curve at least 0.9, where 1 is the maximum; inactive = score below 0.9.

The nature of experiment [1]: APR_HepG2_NuclearSize_72hr: Apredica 72-hour HepG2 Assay for Nuclear Size (AID 2282925). The settings on record: high-content imaging, actives raise or lower the signal. In short, it runs like this:
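Nuclear size was read by high-content imaging of Hoechst 33342 stain after formaldehyde fixation. Compounds ran 72 h on HepG2 at 0.39 to 200 uM, with final DMSO 0.5% v/v. Curves fitted both directions relative to DMSO control.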

Experiment [2] is described as follows: ATG_CRE_CIS: Attagene CIS-FACTORIAL HepG2 Assay for human cAMP Responsive Element (CRE) binding protein 3 (AID 2282926). The settings on record: HepG2 CRE cis-reporter, Attagene multiplexed mRNA; actives raise or lower the signal. The method in brief:
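Liver-derived HepG2, transfected with a CRE-containing reporter panel, exposed 24 h; transcript levels sized and quantified by capillary electrophoresis of labelled amplicons; signal changes either way referenced to vehicle.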

Experiment [3] concerns the target CCAAT/enhancer-binding protein beta (Homo sapiens) (UniProt P17676). Briefly: ATG_C_EBP_CIS: Attagene CIS-FACTORIAL HepG2 Assay for human CCAAT/Enhancer Binding Protein (C/EBP) beta (AID 2282927). Conditions: HepG2 Attagene cis-factorial transcription factor reporter; actives raise or lower the signal. The method in brief: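 Endogenous C/EBPb-driven reporter transcripts measured in transfected human HepG2 cells at 24 h via RT-PCR and capillary electrophoresis of labelled fragments. Activity fitted in both directions relative to DMSO baseline.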

The nature of experiment [4]: ATG_CMV_CIS: Attagene CIS-FACTORIAL HepG2 Assay for human CMV (Internal Marker) (AID 2282928).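 Also: endpoint acts as a background internal control marker rather than a target.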 Conditions: HepG2 CMV promoter reporter, transcription factor profiling; actives raise or lower the signal. The method in brief:
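24 h chemical treatment, HepG2 with transient multi-reporter transfection; RNA → oligo(dT) RT → PCR → 6-FAM extension → HpaI digest → CE fluorescence. Bidirectional fit, DMSO negative control.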

Experiment [5] in a line: ATG_DR4_LXR_CIS: Attagene CIS-FACTORIAL HepG2 Assay for human Liver X Receptor (LXR), DR4 submotif (AID 2282929). Conditions: HepG2 Attagene DR4 cis-reporter, mRNA transcription; actives raise or lower the signal. The method in brief:
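HepG2 cells were transiently transfected with multiple cis-regulated reporter units and dosed for 24 hours. The DR4 reporter mRNA was quantified by RT-PCR, 6-FAM labelling and capillary electrophoresis. Bidirectional fits used DMSO as baseline.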

In experiment [6] the target is Aryl hydrocarbon receptor (Homo sapiens) (UniProt P35869). Briefly: ATG_Ahr_CIS: Attagene CIS-FACTORIAL HepG2 Assay for human Aryl Hydrocarbon Receptor (Ahr) (AID 2282930). The settings on record: HepG2 AhR cis-factorial reporter transcription; actives raise or lower the signal. The method in brief: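 Reporter mRNA levels, quantified by RT-PCR and fluorescent capillary electrophoresis, reflect endogenous AhR transcriptional activity in HepG2 cells carrying transfected cis-promoter reporter constructs. Readout at 24 h post-dose; gain or loss fitted against DMSO baseline.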

Experiment [7] can be described thus: ATG_AP_1_CIS: Attagene CIS-FACTORIAL HepG2 Assay for human Activator Protein 1 (AP-1) (AID 2282931). The settings on record: HepG2 Attagene cis-factorial AP-1 reporter mRNA; actives raise or lower the signal. In short, it runs like this:
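HepG2 cells transiently transfected with cis-element-driven reporter transcription units, dosed for 24 hours. Reporter mRNA measured by RT-PCR, 6-FAM labelling, HpaI digestion and capillary electrophoresis. Bidirectional fitting against DMSO baseline.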

A short description of experiment [8]: ATG_AP_2_CIS: Attagene CIS-FACTORIAL HepG2 Assay for human Activator Protein 2 (AP-2) (AID 2282932). The settings on record: HepG2 AP-2 cis-reporter, Attagene transcription factor profiling; actives raise or lower the signal. The method in brief:
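Endogenous transcription factor activity is reported through transfected multiplex reporter constructs in HepG2, after 24 h of compound exposure. Transcripts were quantified by RT-PCR and capillary electrophoresis of fluorescent fragments. Bidirectional fit against DMSO.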

A short description of experiment [9]: ATG_BRE_CIS: Attagene CIS-FACTORIAL HepG2 Assay for human Bone Morphogenetic Protein (BMP) Response Element (BRE) (AID 2282933). Conditions: HepG2 BMP response element reporter, Attagene transcription factor profiling; actives raise or lower the signal. In short, it runs like this:
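Endogenous transcription factor activity at a BMP response element was monitored in transfected HepG2 cells 24 h after dosing. Fluorescent RT-PCR products were resolved by capillary electrophoresis, and activity was fitted in both directions versus DMSO.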

Experiment [10] concerns the target Retinoic acid receptor alpha (Homo sapiens) (UniProt P10276). The experiment is described as follows: ATG_DR5_RAR_CIS: Attagene CIS-FACTORIAL HepG2 Assay for human Retinoic Acid Receptor Alpha (RARE), DR5 submotif (AID 2282934). Conditions: HepG2 Attagene cis-factorial RARE DR5 reporter, mRNA; actives raise or lower the signal. The method in brief: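 Reporter transcripts from a DR5-regulated unit, measured via RT-PCR plus capillary electrophoresis, reflect endogenous RAR activity in transiently transfected human HepG2 liver cells. Exposure lasted 24 h; gain or loss of signal scored against DMSO.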

Experiment [11] concerns the target Transcription factor E2F1 (Homo sapiens) (UniProt Q01094). The experiment is described as follows: ATG_E2F_CIS: Attagene CIS-FACTORIAL HepG2 Assay for human E2F Transcription Factor 1 (AID 2282935). The settings on record: HepG2 Attagene cis-reporter, E2F reporter RNA transcripts; actives raise or lower the signal. In short, it runs like this: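 Gain or loss of reporter transcript, fitted against DMSO, reflects E2F1-driven transcription. Transiently transfected HepG2 dosed 24 h before RNA isolation. Quantified by fluorescent RT-PCR products separated by capillary electrophoresis.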

Experiment [12] in a line: ATG_E_Box_CIS: Attagene CIS-FACTORIAL HepG2 Assay for human Enhancer Box (E-box) (AID 2282936). The settings on record: HepG2 E-box cis-reporter transcription, actives raise or lower the signal. The method in brief:
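E-box-driven reporter transcripts measured in transiently transfected HepG2 after 24 h exposure: RNA reverse-transcribed, PCR-amplified, fluorescently labelled, digested and resolved by capillary electrophoresis. Gain or loss relative to DMSO.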

The nature of experiment [13]: ATG_M_61_CIS: Attagene CIS-FACTORIAL HepG2 Assay for M61 Transcription Factor (Internal Marker) (AID 2282937). Conditions: HepG2 Attagene CIS-FACTORIAL M61 internal marker reporter; actives raise or lower the signal. The method in brief: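 HepG2 cells transiently transfected with multiplexed cis-promoter reporter units reporting endogenous transcription factor activity, measured 24 h after dosing. Reporter mRNA quantified by RT-PCR and capillary electrophoresis; bidirectional fit against DMSO baseline.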

Experiment [14] is described as follows: ATG_EGR_CIS: Attagene CIS-FACTORIAL HepG2 Assay for human Early Growth Response 1 (EGR1) (AID 2282938). Conditions: HepG2 Attagene CIS-FACTORIAL EGR reporter mRNA; actives raise or lower the signal. In short, it runs like this: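 HepG2 cells transiently transfected with cis-element-driven multiplexed reporter units, dosed for 24 h. EGR1-element reporter mRNA quantified by RT-PCR, 6-FAM labelling, HpaI digestion and capillary electrophoresis; bidirectional fit versus DMSO.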

Experiment [15] is described as follows: ATG_M_19_CIS: Attagene CIS-FACTORIAL HepG2 Assay for M19 Transcription Factor (Internal Marker) (AID 2282939). The settings on record: HepG2 Attagene CIS-FACTORIAL M19 internal marker reporter; actives raise or lower the signal. In short, it runs like this:
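Background-control endpoint from a multiplexed HepG2 reporter panel. Cells carrying cis-regulated reporter constructs are treated 24 h, then reporter transcripts are amplified, fluorescently labelled and sized by capillary electrophoresis. DMSO defines baseline.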

The nature of experiment [16]: ATG_ERE_CIS: Attagene CIS-FACTORIAL HepG2 Assay for Estrogen Response Element (ERE) (AID 2282940). Conditions: HepG2 ERE cis-reporter, Attagene RNA transcript; actives raise or lower the signal. The method in brief:
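Cells used were human hepatoma HepG2, transfected with multiple reporter transcription units under cis-regulatory promoters. Reporter mRNA, read 24 h post-dosing via fluorescent RT-PCR products on capillary electrophoresis, was fitted bidirectionally relative to DMSO.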

Experiment [17] is described as follows: ATG_Ets_CIS: Attagene CIS-FACTORIAL HepG2 Assay for human Erythroblast Transformation Specific (ETS) (AID 2282941). The settings on record: HepG2 ETS cis-reporter transcription, actives raise or lower the signal. The method in brief:
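Cis-regulated reporter mRNA induction in HepG2 (transient transfection), 24 h exposure, RT-PCR plus capillary electrophoresis detection; DMSO serves as negative control and baseline.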

In experiment [18] the target is Hepatocyte nuclear factor 3-beta (Homo sapiens) (UniProt Q9Y261). Briefly: ATG_FoxA2_CIS: Attagene CIS-FACTORIAL HepG2 Assay for human Forkhead box A2 (FOXA2) (AID 2282942). The settings on record: HepG2 cis-reporter transcription factor activity, 24 h; actives raise or lower the signal. In short, it runs like this: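 HepG2 transiently transfected with a multiplexed cis-promoter reporter library read endogenous FOXA2 activity. After 24 h compound exposure, reporter mRNA was quantified by RT-PCR, HpaI digestion and capillary electrophoresis. Bidirectional fit against DMSO.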

Experiment [19] is described as follows: ATG_FoxO_CIS: Attagene CIS-FACTORIAL HepG2 Assay for human Forkhead box O (FoxO) (AID 2282943). The settings on record: HepG2 Attagene cis-reporter, FoxO element, mRNA; actives raise or lower the signal. The method in brief: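 Endogenous transcription factor activity read from multiplexed cis-promoter reporter transcripts in transiently transfected HepG2, 24 h after dosing. Reporter RNA measured via RT-PCR plus capillary electrophoresis of FAM-labeled products; gain or loss relative to DMSO.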

The nature of experiment [20]: ATG_GATA_CIS: Attagene CIS-FACTORIAL HepG2 Assay for human GATA Binding Protein (AID 2282944). Conditions: HepG2 GATA cis-element reporter, Attagene multiplex mRNA; actives raise or lower the signal. In short, it runs like this: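 Endogenous transcription factor activity was captured through cis-promoter-driven reporters in transfected HepG2 cells. After 24 h exposure, reporter transcripts were quantified by RT-PCR with fluorescent capillary electrophoresis, and responses fitted both directions against DMSO.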

Hepatocyte nuclear factor 3-beta (Homo sapiens), sequence (Q9Y261 whole entry, looked up): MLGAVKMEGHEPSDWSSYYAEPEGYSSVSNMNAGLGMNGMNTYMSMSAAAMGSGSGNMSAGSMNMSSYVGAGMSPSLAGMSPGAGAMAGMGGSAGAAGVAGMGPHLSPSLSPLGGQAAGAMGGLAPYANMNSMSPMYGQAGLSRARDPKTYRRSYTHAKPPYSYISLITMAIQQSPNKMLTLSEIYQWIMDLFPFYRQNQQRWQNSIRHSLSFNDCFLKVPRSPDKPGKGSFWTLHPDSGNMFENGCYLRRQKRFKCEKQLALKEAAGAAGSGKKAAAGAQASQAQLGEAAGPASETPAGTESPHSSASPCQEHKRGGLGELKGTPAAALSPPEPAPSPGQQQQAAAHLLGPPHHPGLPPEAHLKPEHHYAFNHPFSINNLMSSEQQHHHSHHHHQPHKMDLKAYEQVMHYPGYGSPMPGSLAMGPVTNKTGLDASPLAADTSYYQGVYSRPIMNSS
Aryl hydrocarbon receptor (Homo sapiens), sequence (P35869 whole entry, looked up): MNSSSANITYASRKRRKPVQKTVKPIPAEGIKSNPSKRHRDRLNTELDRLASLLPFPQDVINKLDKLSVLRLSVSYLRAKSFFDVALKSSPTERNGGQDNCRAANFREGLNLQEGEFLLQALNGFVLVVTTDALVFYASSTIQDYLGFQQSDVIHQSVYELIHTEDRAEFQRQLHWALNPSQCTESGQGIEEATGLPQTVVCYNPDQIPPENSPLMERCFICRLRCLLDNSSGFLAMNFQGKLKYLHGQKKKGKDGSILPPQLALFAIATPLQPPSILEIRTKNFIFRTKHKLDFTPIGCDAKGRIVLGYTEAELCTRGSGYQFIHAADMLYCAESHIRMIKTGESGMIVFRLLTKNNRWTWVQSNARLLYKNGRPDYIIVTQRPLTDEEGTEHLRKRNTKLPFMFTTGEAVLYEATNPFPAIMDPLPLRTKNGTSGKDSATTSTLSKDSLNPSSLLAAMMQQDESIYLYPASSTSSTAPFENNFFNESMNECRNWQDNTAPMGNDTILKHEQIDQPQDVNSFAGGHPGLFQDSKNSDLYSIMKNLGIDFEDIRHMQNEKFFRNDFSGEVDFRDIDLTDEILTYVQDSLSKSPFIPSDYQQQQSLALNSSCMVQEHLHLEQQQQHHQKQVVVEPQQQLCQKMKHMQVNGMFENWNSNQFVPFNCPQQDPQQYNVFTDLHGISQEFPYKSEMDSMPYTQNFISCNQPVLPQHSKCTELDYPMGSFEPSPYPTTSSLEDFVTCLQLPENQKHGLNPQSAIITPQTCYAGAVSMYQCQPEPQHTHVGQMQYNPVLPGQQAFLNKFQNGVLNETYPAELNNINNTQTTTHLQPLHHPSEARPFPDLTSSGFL
CCAAT/enhancer-binding protein beta (Homo sapiens), sequence (P17676 whole entry, looked up, the tested form may be a part): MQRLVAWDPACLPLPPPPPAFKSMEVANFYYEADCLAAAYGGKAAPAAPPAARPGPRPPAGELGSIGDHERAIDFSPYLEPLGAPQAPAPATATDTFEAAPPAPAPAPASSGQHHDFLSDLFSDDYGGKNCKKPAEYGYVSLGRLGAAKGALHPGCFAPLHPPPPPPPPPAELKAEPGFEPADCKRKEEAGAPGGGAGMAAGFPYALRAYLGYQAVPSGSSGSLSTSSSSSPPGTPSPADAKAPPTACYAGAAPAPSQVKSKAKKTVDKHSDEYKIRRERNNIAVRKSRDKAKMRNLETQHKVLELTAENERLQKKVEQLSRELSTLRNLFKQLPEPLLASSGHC
Transcription factor E2F1 (Homo sapiens), sequence (Q01094 whole entry, looked up): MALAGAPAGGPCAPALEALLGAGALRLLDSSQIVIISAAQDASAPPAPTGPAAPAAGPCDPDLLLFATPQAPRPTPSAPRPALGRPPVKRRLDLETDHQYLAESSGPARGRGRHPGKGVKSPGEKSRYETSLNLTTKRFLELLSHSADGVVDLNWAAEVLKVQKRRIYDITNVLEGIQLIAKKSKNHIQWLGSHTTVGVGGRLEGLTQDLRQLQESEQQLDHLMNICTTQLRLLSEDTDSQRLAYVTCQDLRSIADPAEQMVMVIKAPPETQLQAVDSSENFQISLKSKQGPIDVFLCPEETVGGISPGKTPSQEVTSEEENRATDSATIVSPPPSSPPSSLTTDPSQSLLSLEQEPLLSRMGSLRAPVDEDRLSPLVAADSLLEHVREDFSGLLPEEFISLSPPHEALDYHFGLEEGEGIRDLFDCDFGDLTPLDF
Retinoic acid receptor alpha (Homo sapiens), sequence (P10276 whole entry, looked up): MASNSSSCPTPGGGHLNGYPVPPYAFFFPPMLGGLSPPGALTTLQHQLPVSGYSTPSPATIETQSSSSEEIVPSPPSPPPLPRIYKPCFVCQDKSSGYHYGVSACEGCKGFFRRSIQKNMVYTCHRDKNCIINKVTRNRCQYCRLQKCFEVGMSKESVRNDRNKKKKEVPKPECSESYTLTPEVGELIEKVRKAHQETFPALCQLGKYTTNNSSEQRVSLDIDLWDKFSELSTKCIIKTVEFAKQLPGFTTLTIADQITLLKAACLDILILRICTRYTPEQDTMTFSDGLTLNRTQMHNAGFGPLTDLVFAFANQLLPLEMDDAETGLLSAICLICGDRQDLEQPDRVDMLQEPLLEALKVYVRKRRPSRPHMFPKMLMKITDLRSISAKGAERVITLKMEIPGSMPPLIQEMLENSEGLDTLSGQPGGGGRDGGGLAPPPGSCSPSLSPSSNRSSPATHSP

By AC50 is commonly meant the concentration giving half of the maximal activity seen. As to `COc1cccc2c1C(=O)c1c(O)c3c(c(O)c1C2=O)C[C@@](O)(C(=O)CO)C[C@@H]3O[C@H]1C[C@H](N)[C@H](O)[C@H](C)O1`, the result in experiment [1], in experiment [2], in experiment [3], in experiment [6], in [9] and in experiment [10] was inactive. The compound was called inactive in experiment [11], in [13], in experiment [15], in experiment [16], in [17] and in experiment [18]. Also, the compound was classed as inactive in experiment [20]. In addition, the AC50 in [4] is 1.19 µM (active); in [5], 957 nM (active); in experiment [7] it was 2.15 µM (active); in experiment [8] it was 3.75 µM (active); in experiment [12], 1.85 µM (active); in experiment [14] it was 2.04 µM (active). In addition, the AC50 in experiment [19] was 543 nM (active).

For `CC(=O)OCCOCCOCCOC(C)=O`, the result in experiment [1], in experiment [2], in [3], in experiment [4], in experiment [5] and in experiment [6] was inactive. For the same compound, the compound was classed as inactive in experiment [7], in experiment [8], in [9], in [10], in experiment [11] and in experiment [12]. Also, the result in experiment [13], in [14], in experiment [15], in experiment [16], in experiment [17] and in experiment [18] was inactive. Besides, the compound was called inactive in experiment [19] and in experiment [20].

`c1cc(-c2ccncc2)ccn1`: the compound was called inactive in experiment [1], in [2], in experiment [3], in [4], in experiment [5] and in experiment [6]. In addition, the compound was classed as inactive in [7], in experiment [8], in experiment [9], in experiment [10], in [11] and in experiment [12]. Besides, the call in experiment [13], in [14], in experiment [15], in experiment [16], in [17] and in experiment [18] was inactive. In addition, the outcome in [19] and in experiment [20] was inactive.
